According to PMC7819943, “Rice protein-binding microarrays: a tool to detect cis-acting elements near promoter regions in rice”:
Whole data set: some 68,000 sequences, median “fluorescence intensity (a.u.)” near 9,100, cut for the highest 2% near 16,000. This is one part of a sample in which the highest values are shown more often than they occur.

The sequences below were run against OsWRKY34 (Oryza sativa, UniProt Q0JBA9 1-250) (assay: protein-binding microarray (RPBM); PBS, 2% BSA, 51.3 ng/ul salmon testes DNA, 50 uM zinc acetate, 200 nM TF, 25 C, 1 h; high values mean tight binding). Conditions: protein: recombinant; tags: N-terminal polyhistidine and DsRed monomer fusion (pET32a); label: CyDye5-dUTP incorporated in the synthesized complementary strand; 3' TTTTT single-stranded linker to array surface; dsDNA, one strand shown.
In short: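 Transcription factors, each fused N-terminally to a polyhistidine tag and DsRed, were expressed in E. coli BL21-CodonPlus and purified on Ni–NTA. A custom Agilent array was made double-stranded by primer extension with Cy5-dUTP and blocked with 2% BSA. It was incubated with 200 nM protein in PBS, 2% BSA, salmon testes DNA and 50 µM zinc acetate at 25 °C for 1 h, then washed. The binding signal is per-feature fluorescence intensity (arbitrary units) read on an Axon 4000B scanner.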

Sequence of OsWRKY34 (Q0JBA9 entry or part of it): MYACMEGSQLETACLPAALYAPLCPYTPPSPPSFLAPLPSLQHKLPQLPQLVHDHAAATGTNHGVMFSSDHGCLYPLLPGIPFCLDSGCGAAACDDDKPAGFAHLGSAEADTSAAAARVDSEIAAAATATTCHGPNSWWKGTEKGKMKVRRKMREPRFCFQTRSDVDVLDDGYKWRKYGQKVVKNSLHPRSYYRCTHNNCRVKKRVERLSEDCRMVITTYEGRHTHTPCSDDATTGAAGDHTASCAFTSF

Sequence | binding signal
GGTTCCAATTCGTCGCCTGATACTCCGATTCGAGTTCTTGCGGAGTCACCTAGTGCAG | 12700 fluorescence intensity (a.u.)
TCAAACGATGCCATTCACCACGTGCCACTTTATATCAAACCGGAGTCACCTAGTGCAG | 11700 fluorescence intensity (a.u.)
AATCTCCGTGGCGAGGGTGGGGTCGGAGGTGGTCATGTCGCGGAGTCACCTAGTGCAG | 9290 fluorescence intensity (a.u.)
TCTATTGGGGCGGGGTGTGGTAAGGAAATTACAGTTTGCACGGAGTCACCTAGTGCAG | 17700 fluorescence intensity (a.u.)
TTCTTAACATGTTCGCATATGAAAATAGACTTATTTTTTACGGAGTCACCTAGTGCAG | 8130 fluorescence intensity (a.u.)
TCATAATGCATCAATCTATTACTTTAGCTATCTATTTATACGGAGTCACCTAGTGCAG | 9530 fluorescence intensity (a.u.)
AATTTTGTATATTCGTTTGCACGTTTTTAAAACTCCTAAACGGAGTCACCTAGTGCAG | 65500 fluorescence intensity (a.u.)
AAATTTTTATATGCTGTGTATTTTCTATTTTTTTTATTTTCGGAGTCACCTAGTGCAG | 11100 fluorescence intensity (a.u.)
TACTGTTGCTGCTAGTTCACCATTTGCGCATTTCCTCTTCCGGAGTCACCTAGTGCAG | 11700 fluorescence intensity (a.u.)
TGTTGTTTTTTATGTGTGAACCTCTTTGATCTCAATGCAACGGAGTCACCTAGTGCAG | 8510 fluorescence intensity (a.u.)
CCGTTTTAAAATGTTTGACACCGTTGACTTTTTAGTACATCGGAGTCACCTAGTGCAG | 26100 fluorescence intensity (a.u.)
TCCACACACCCCGCTTGCTAACCAACCGTGACACGCAACCCGGAGTCACCTAGTGCAG | 10100 fluorescence intensity (a.u.)
ATCGTTTGGGGTCATTTTCTGCGGTTTGGTGGTGTTGTGCCGGAGTCACCTAGTGCAG | 11100 fluorescence intensity (a.u.)
ACTTTATTACACACATAAACTTTCAACTTTACCGTCACATCGGAGTCACCTAGTGCAG | 9420 fluorescence intensity (a.u.)
TTTACATATAATTTTCTTTAGGGTTTTATAGCTTTTTTAACGGAGTCACCTAGTGCAG | 8600 fluorescence intensity (a.u.)
CCCCACCGCCCACCGCCCACCGCCCACCCACCTCCGCACCCGGAGTCACCTAGTGCAG | 11600 fluorescence intensity (a.u.)
GCACTACCTTCACCATTTTTTTTGATTTTTTTCTTTTTTTCGGAGTCACCTAGTGCAG | 8270 fluorescence intensity (a.u.)
TGCACCTGTTTGGCTTAGTACCAGTGCGCTACTGGTTTCACGGAGTCACCTAGTGCAG | 9680 fluorescence intensity (a.u.)
CAGTGTAGGGGAGAGAGAGAGAGAGTGGGGTAGAGGGATGCGGAGTCACCTAGTGCAG | 8980 fluorescence intensity (a.u.)
ATATTTGACGCCGTTGACTTTTTTAAACATGTTTGACCGTCGGAGTCACCTAGTGCAG | 44400 fluorescence intensity (a.u.)
AGCACCACCACCACCCCAGCGCCTCCTACTCCACCGGCTCCGGAGTCACCTAGTGCAG | 8830 fluorescence intensity (a.u.)
CGGTAGGCGTACGTGGAGACCGGTGGAATTCGTCAAAACCCGGAGTCACCTAGTGCAG | 55000 fluorescence intensity (a.u.)

Sequence | binding signal
GTCCAGTGGACCAACCGGGTCACGGTCTCACGTGCCAAAGCGGAGTCACCTAGTGCAG | 8710 fluorescence intensity (a.u.)
CACACCTCGCCGCTCTTCCCGGCCTCCACCCGCCGCCCTTCGGAGTCACCTAGTGCAG | 8510 fluorescence intensity (a.u.)
TCCTTCCATCTCTCTGCTCACTTCACTTCACCTTCCAATGCGGAGTCACCTAGTGCAG | 9020 fluorescence intensity (a.u.)
GGTTTGGCTTTGCTTCTTCCTCGCGCGGCGCCTCCCATCCCGGAGTCACCTAGTGCAG | 9260 fluorescence intensity (a.u.)
TTGCTCTCCTCTCTGGATTGATGTGTTCGTTTGGCCATTCCGGAGTCACCTAGTGCAG | 8940 fluorescence intensity (a.u.)
AAATTTAGGTGGAGGGGTGTGGGCGGTTTCGTGCAAAAATCGGAGTCACCTAGTGCAG | 19100 fluorescence intensity (a.u.)
GAGGAGCTCGCCAATTGTTCCGCGTCATATCGCCAGCTCTCGGAGTCACCTAGTGCAG | 9060 fluorescence intensity (a.u.)
CAATTTTAGTTCAATCTTGGGTGTTTTCGCATGGTTCTCTCGGAGTCACCTAGTGCAG | 8180 fluorescence intensity (a.u.)
AAGTTACTTTTATTTTTTTCTAGTCAAACTACTTAGACTTCGGAGTCACCTAGTGCAG | 8740 fluorescence intensity (a.u.)
TGTTGGGTTGGGTTGGGTTGGGTTGGGTCCGTCCGATGAACGGAGTCACCTAGTGCAG | 24200 fluorescence intensity (a.u.)
GAGGTCTACTGTTATTGGGGATTCTTTTTGGGTGGGGTGGCGGAGTCACCTAGTGCAG | 31300 fluorescence intensity (a.u.)
CATTGACTTTTTCTCACATATTTGTCCATTCGTCTTATTACGGAGTCACCTAGTGCAG | 16100 fluorescence intensity (a.u.)
CTTCACTCTTGATTCAAAAGGTTTTATTTTTTTTTCTGGTCGGAGTCACCTAGTGCAG | 8530 fluorescence intensity (a.u.)
TTTTCTCATATGTTTGACCATTCGTCTTATTCAAAAAATTCGGAGTCACCTAGTGCAG | 9000 fluorescence intensity (a.u.)
ATCCATCACATCACGAAACCACTTCATGTACTCTTAACATCGGAGTCACCTAGTGCAG | 8080 fluorescence intensity (a.u.)
CCACCATGGTCTCGCTCATTCTGTTTGCTTCACCTACTCTCGGAGTCACCTAGTGCAG | 14500 fluorescence intensity (a.u.)
GGTTTTTATGGGGTTGCTCTTTGATTTTTTTTTTCTCCTGCGGAGTCACCTAGTGCAG | 12200 fluorescence intensity (a.u.)
GGTCTGGTTCTTCTTGATGCGAGGCTAGCTGACGTTTTTTCGGAGTCACCTAGTGCAG | 17200 fluorescence intensity (a.u.)
CACTAAACGGCCAAAATCTTCCATCGTATAGTTACGTCACCGGAGTCACCTAGTGCAG | 8410 fluorescence intensity (a.u.)
ACAACGCATTTCCATTTCTACTCTGCCCCTGGTAAATTACCGGAGTCACCTAGTGCAG | 12400 fluorescence intensity (a.u.)
TAGTACAATGGGTGCCCTCAACGGAATAAACCGCTATACCCGGAGTCACCTAGTGCAG | 37000 fluorescence intensity (a.u.)
AGAATGTTTGCTCAAAGTATGTTTTTGTCATCTGTTTTTCCGGAGTCACCTAGTGCAG | 8800 fluorescence intensity (a.u.)
